Test results: PubChem BioAssay (EPA / NIEHS)
Where “and” joins values, the source holds several entries; their conditions need not be identical. Equal values may be shown once. The source holds several records for some structures; these can differ, active in one and inactive in another. Calls of active or inactive are those of the source. How the source made its calls: active means hit-call score of the fitted dose curve at least 0.9, where 1 is the maximum; inactive means score below 0.9.

What was measured:
[1] = read-out: Urokinase-type plasminogen activator receptor (uPAR), PLAUR (gene 5329); test: BSK_4H_uPAR: BioMAP Diversity Plus: 4H Assay for Urokinase-type plasminogen activator receptor (uPAR) Biomarker Activity (AID 2283030); conditions: primary human endothelial cells (HUVEC); actives raise or lower the signal
Method in brief: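 Primary human umbilical vein endothelial cells were exposed to chemical for 24 h before cell-surface uPAR was quantified by ELISA. Activity was fitted bidirectionally against the DMSO negative control baseline.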

[2] = read-out: Vascular endothelial growth factor receptor 2 (Homo sapiens) (UniProt P35968); test: BSK_4H_VEGFRII: BioMAP Diversity Plus: 4H Assay for Vascular endothelial growth factor receptor 2 (VEGFR2) Biomarker Activity (AID 2283031); conditions: primary human endothelial cells (HUVEC); actives raise or lower the signal;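 on AC50: cell-surface VEGFR2 protein level quantified by ELISA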
Method in brief: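 Primary human umbilical vein endothelial cells in the BioMAP 4H system were dosed with test chemical, and 24 h later VEGFRII was measured by ELISA. Activity was fitted bidirectionally against DMSO as negative control and baseline.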

[3] = read-out: Vascular cell adhesion molecule 1 (VCAM1), VCAM1 (gene 7412); test: BSK_4H_VCAM1: BioMAP Diversity Plus: 4H Assay for Vascular cell adhesion molecule 1 (VCAM1) Biomarker Activity (AID 2283033); conditions: primary human endothelial cells (HUVEC); actives raise or lower the signal
Method in brief: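 HUVEC, 24 h post-dose; VCAM-1 by ELISA. Bidirectional curve fit vs DMSO baseline. Parallel SRB total-protein stain (0.1% SRB after 10% TCA fixation, 560 nm) for cytotoxicity.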

[4] = read-out: Interferon-gamma inducible Protein 10 (IP10), CXCL10 (gene 3627); test: BSK_BE3C_IP10: BioMAP Diversity Plus: BE3C Assay for Interferon-gamma inducible Protein 10 (IP10) Biomarker Activity (AID 2283034); conditions: primary human bronchial epithelial cells; actives raise or lower the signal
Method in brief: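 ELISA readout of IP-10 in BE3C system: primary human bronchial epithelial cells, 24 h post-dosing; bidirectional curve fit vs DMSO baseline.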

[5] = read-out: Monokine induced gamma interferon (MIG), CXCL9 (gene 4283); test: BSK_BE3C_MIG: BioMAP Diversity Plus: BE3C Assay for Monokine induced gamma interferon (MIG) Biomarker Activity (AID 2283035); conditions: primary human bronchial epithelial cells; actives raise or lower the signal
Method in brief: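 hu bronchial epithelial 1° cells, 24 h cpd; MIG by ELISA; bidirectional fit, DMSO = baseline.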

[6] = read-out: Transforming growth factor beta 1 (TGFb1), TGFB1 (gene 7040); test: BSK_BE3C_TGFb1: BioMAP Diversity Plus: BE3C Assay for Transforming growth factor beta 1 (TGFb1) Biomarker Activity (AID 2283036); conditions: primary human bronchial epithelial cells; actives raise or lower the signal
Method in brief: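 Read-out: ELISA for TGF-b1 in primary human bronchial epithelial cultures, 24 h post-dose. Bidirectional curve fitting vs DMSO control; gain or loss of signal both scored.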

[7] = read-out: urokinase plasminogen activator (uPA), PLAU (gene 5328); test: BSK_BE3C_uPA: BioMAP Diversity Plus: BE3C Assay for urokinase plasminogen activator (uPA) Biomarker Activity (AID 2283038); conditions: primary human bronchial epithelial cells; actives raise or lower the signal
Method in brief: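 Human primary bronchial epithelial cells were exposed to chemical for 24 h, then uPA levels were measured by ELISA. Responses were fitted bidirectionally against DMSO as negative control and baseline. Parallel SRB staining of total protein gauged overt cytotoxicity.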

[8] = read-out: Urokinase-type plasminogen activator receptor (uPAR), PLAUR (gene 5329); test: BSK_BE3C_uPAR: BioMAP Diversity Plus: BE3C Assay for Urokinase-type plasminogen activator receptor (uPAR) Biomarker Activity (AID 2283039); conditions: primary human bronchial epithelial cells; actives raise or lower the signal
Method in brief: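 ELISA readout of uPAR on human lung primary bronchial epithelial cells, 24 h post-dosing. Bidirectional curve fit relative to DMSO vehicle baseline; gain or loss of signal both scored.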

[9] = read-out: Interleukin-6 (IL6), IL6 (gene 3569); test: BSK_CASM3C_IL6: BioMAP Diversity Plus: CASM3C Assay for Interleukin-6 (IL6) Biomarker Activity for (AID 2283040); conditions: primary human coronary artery smooth muscle cells; actives raise or lower the signal
[10] = read-out: Interleukin-8 (IL8), CXCL8 (gene 3576); test: BSK_CASM3C_IL8: BioMAP Diversity Plus: CASM3C Assay for Interleukin-8 (IL8) Biomarker Activity (AID 2283042); conditions: primary human coronary artery smooth muscle cells; actives raise or lower the signal;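 further: IL-8 protein level quantified by ELISA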
[11] = read-out: Human Leukocyte Antigen - DR isotype (HLADR), HLA-DRA (gene 3122); test: BSK_CASM3C_HLADR: BioMAP Diversity Plus: CASM3C Assay for Human Leukocyte Antigen - DR isotype (HLADR) Biomarker Activity (AID 2283043); conditions: primary human coronary artery smooth muscle cells; actives raise or lower the signal;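 further: cell-surface HLA-DR protein level quantified by ELISA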
[12] = read-out: Macrophage colony-stimulating factor (MCSF), CSF1 (gene 1435); test: BSK_CASM3C_MCSF: BioMAP Diversity Plus: CASM3C Assay for Macrophage colony-stimulating factor (MCSF) Biomarker Activity (AID 2283044); conditions: primary human coronary artery smooth muscle cells; actives raise or lower the signal;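 further: M-CSF protein amount quantified by ELISA after 24 h exposure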
[13] = read-out: Low-density lipoprotein receptor (LDLR), LDLR (gene 3949); test: BSK_CASM3C_LDLR: BioMAP Diversity Plus: CASM3C Assay for Low-density lipoprotein receptor (LDLR) Biomarker Activity (AID 2283045); conditions: primary human coronary artery smooth muscle cells; actives raise or lower the signal;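 further: LDLR protein level on the cell surface quantified by ELISA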
[14] = read-out: Monocyte Chemoattractant Protein-1 (MCP1), CCL2 (gene 6347); test: BSK_CASM3C_MCP1: BioMAP Diversity Plus: CASM3C Assay for Monocyte Chemoattractant Protein-1 (MCP1) Biomarker Activity (AID 2283046); conditions: primary human coronary artery smooth muscle cells; actives raise or lower the signal;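 further: MCP-1 level quantified by ELISA 24 h after dosing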
[15] = BSK_CASM3C_Proliferation: Cell Proliferation Assessment in the BioMAP Diversity Plus: CASM3C Assay (AID 2283047); conditions: primary human coronary artery smooth muscle cells;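 further: sulforhodamine B total protein stain as relative cell number at 560 nm; sub-confluent cells exposed 48 h before staining; fitted both ways against DMSO so gain or loss of cell number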
[16] = read-out: Monokine induced gamma interferon (MIG), CXCL9 (gene 4283); test: BSK_CASM3C_MIG: BioMAP Diversity Plus: CASM3C Assay for Monokine induced gamma interferon (MIG) Biomarker Activity (AID 2283048); conditions: primary human coronary artery smooth muscle cells; actives raise or lower the signal
[17] = read-out: serum amyloid A (SAA), SAA1 (gene 6288); test: BSK_CASM3C_SAA: BioMAP Diversity Plus: CASM3C Assay for serum amyloid A (SAA) Biomarker Activity (AID 2283049); conditions: primary human coronary artery smooth muscle cells; actives raise or lower the signal;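 further: SAA protein level quantified by ELISA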
[18] = read-out: Plasminogen activator inhibitor-1 (PAI1), SERPINE1 (gene 5054); test: BSK_BE3C_PAI1: BioMAP Diversity Plus: BE3C Assay for Plasminogen activator inhibitor-1 (PAI1) Biomarker Activity (AID 2283037); conditions: primary human bronchial epithelial cells; actives raise or lower the signal
Method in brief: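 ELISA read-out of PAI-1 from human bronchial epithelial primary cells, 24 h post-dosing; bidirectional curve fit vs DMSO baseline, gain or loss of signal scored.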

[19] = read-out: Tissue plasminogen activator (tPA), PLAT (gene 5327); test: BSK_BE3C_tPA: BioMAP Diversity Plus: BE3C Assay for Tissue plasminogen activator (tPA) Biomarker Activity (AID 2283041); conditions: primary human bronchial epithelial cells; actives raise or lower the signal;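 further: tPA level quantified by ELISA one day after compound addition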
Method in brief: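 ELISA read-out of tPA on human primary bronchial epithelial cells, 24 h post-dosing; bidirectional fit vs DMSO negative control/baseline.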

Measured: AC50

C[C@]12CC[C@@H]3c4ccc(O)cc4CC[C@H]3[C@@H]1CC[C@@H]2O
active: [1] 8.9 µM | [12] 3.24 µM | [15] 13.4 µM | [16] 12.2 µM
not listed: [18] | [19]
inactive: all other assays above

CCCCCCCCCC(=O)OCC
inactive: [2] | [5] | [7] | [8]
active: [1] 20 µM | [3] 31.7 µM | [4] 20 µM | [6] 20 µM | [9] 31.8 µM | [10] 37 µM | [11] 32.5 µM | [12] 31.4 µM | [13] 36.4 µM | [14] 31.9 µM | [15] 20 µM | [16] 31.5 µM | [17] 31.8 µM

O=C(c1ccc(OCCN2CCCCC2)cc1)c1c(-c2ccc(O)cc2)sc2cc(O)ccc12
inactive: [2] | [10] | [14] | [16] | [17]
active: [1] 25.3 µM | [3] 34.5 µM | [4] 39.2 µM | [5] 37.2 µM | [6] 31.9 µM | [7] 34 µM | [8] 31.8 µM | [9] 20.1 µM | [11] 26.1 µM | [13] 6.83 µM | [15] 23 µM

OCCN1CCOCC1
not listed: [18] | [19]
inactive: all other assays above

NC(=O)c1c(Cl)cccc1Cl
not listed: [18] | [19]
inactive: all other assays above

C=C(C)C(=O)OCCC(F)(F)C(F)(F)C(F)(F)C(F)(F)C(F)(F)C(F)(F)C(F)(F)C(F)(F)F
not listed: [6] | [18] | [19]
inactive: all other assays above

CC=CC(=O)C1=C(C)C=CCC1(C)C
not listed: [18] | [19]
inactive: all other assays above

CCCCN(CCO)CCO
not listed: [6] | [19]
inactive: all other assays above

C#C[C@]1(O)CC[C@H]2[C@@H]3CCc4cc(O)ccc4[C@H]3CC[C@@]21C
active: [1] 3.93 µM | [13] 29.2 µM | [14] 2.14 µM | [15] 7.37 µM | [17] 0.935 µM
not listed: [18] | [19]
inactive: all other assays above

C=CC(=O)OCC(CO)(COC(=O)C=C)COC(=O)C=C
active: [1] 0.964 µM | [2] 0.661 µM | [3] 0.302 µM | [4] 0.818 µM | [5] 2.03 µM | [6] 1.4 µM | [7] 0.631 µM | [8] 2.72 µM | [9] 0.835 µM | [10] 1.25 µM | [11] 0.567 µM | [12] 1.07 µM | [13] 1.31 µM | [14] 0.792 µM | [15] 0.302 µM | [16] 1.24 µM | [17] 5.46 µM

O=C(O)C(F)(F)OC(F)(F)C(F)(F)OC(F)(F)C(F)(F)C(F)(F)C(F)(F)F
active: [4] 46.8 µM and 41.4 µM | [14] 48 µM
inactive: [1] | [2] | [3] | [5] | [18] | [7] | [8] | [9] | [10] | [11] | [12] | [13] | [14] | [15] | [16] | [17]

CC1(C)[C@H](C=C(Cl)Cl)[C@H]1C(=O)OCc1cccc(Oc2ccccc2)c1
not listed: [18] | [19]
inactive: all other assays above

CC(C)CCCC(C)(C)O
not listed: [6] | [18] | [19]
inactive: all other assays above

O=C(O)C(F)(F)C(F)(F)C(F)(F)C(F)(F)C(F)(F)C(F)(F)C(F)(F)C(F)F
active: [4] 30 µM and 38.3 µM
not listed: [6] | [18] | [19]
inactive: all other assays above

O=S(=O)(O)C(F)(F)C(F)(F)OC(F)(F)C(F)(F)F
active: [17] 44.9 µM and 20 µM
not listed: [6] | [18]
inactive: all other assays above

CCCCCCCCCCCCS
active: [3] 11.2 µM | [4] 20 µM | [11] 33.8 µM | [14] 3.97 µM | [15] 24.4 µM
not listed: [18] | [19]
inactive: all other assays above

CCn1cc(C(=O)O)c(=O)c2ccc(C)nc21
not listed: [6] | [18] | [19]
inactive: all other assays above

CC(C)Cc1ccc(C(C)C(=O)O)cc1 (centres undefined)
active: [9] 5.55 µM | [15] 0.2 µM
not listed: [18] | [19]
inactive: all other assays above

CC(C)(C)c1cccc(O)c1
not listed: [18] | [19]
inactive: all other assays above

CC(=O)OCC=C(C)CCC=C(C)CCC=C(C)C
active: [4] 8.81 µM
not listed: [18] | [19]
inactive: all other assays above

c1ccc(OCCOc2ccccc2)cc1
not listed: [6] | [18] | [19]
inactive: all other assays above

C=C(C)C(N)=O
not listed: [18] | [19]
inactive: all other assays above
